{
  "source": "paper PMC7862700",
  "about": "“An all-to-all approach to the identification of sequence-specific readers for epigenetic DNA modifications on cytosine”",
  "test_in_all_cases": "DAPPL (digital affinity profiling via proximity ligation, sequencing); 10 mM Tris-HCl pH 7.5, 50 mM NaCl, 1 mM DTT, 4% glycerol, room temperature, 30 min; GST-TFs on glutathione beads, 16-mer random dsDNA library, 0.1% formaldehyde crosslink after washing; high values mean tight binding",
  "key": {"FEV": {"target": "T1, FEV (Homo sapiens, UniProt Q99581 1-238)", "T1 sequence": "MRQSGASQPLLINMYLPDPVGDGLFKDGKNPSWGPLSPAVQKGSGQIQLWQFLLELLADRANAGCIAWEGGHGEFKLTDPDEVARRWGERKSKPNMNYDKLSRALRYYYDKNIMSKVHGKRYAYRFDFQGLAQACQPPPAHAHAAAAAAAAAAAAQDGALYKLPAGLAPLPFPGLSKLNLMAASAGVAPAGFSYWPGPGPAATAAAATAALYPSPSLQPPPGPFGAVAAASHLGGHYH", "conditions": "protein: recombinant; tags: N-terminal GST; dsDNA, one strand shown", "summary_of_the_method": "(§1)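 Human transcription factors carrying a GST fusion were produced in yeast, bound to glutathione beads, tagged with DNA barcodes and pooled together with a tag-only sample. Each pool was held with 200 nmole of a random double-stranded 16-mer DNA library in Tris/NaCl/DTT/glycerol buffer for 30 min at room temperature, then washed, crosslinked in 0.1% formaldehyde, proximity-ligated with BsaI/T4 ligase (1 h, 37 °C), PCR-amplified and sequenced on an Illumina NextSeq500. Binding signal is the read frequency of each hexamer for a given factor divided by its frequency in the tag-only sample.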"}, "ETV5": {"target": "ETV5 (Homo sapiens, UniProt P41161 1-510)", "sequence (P41161 whole entry)": "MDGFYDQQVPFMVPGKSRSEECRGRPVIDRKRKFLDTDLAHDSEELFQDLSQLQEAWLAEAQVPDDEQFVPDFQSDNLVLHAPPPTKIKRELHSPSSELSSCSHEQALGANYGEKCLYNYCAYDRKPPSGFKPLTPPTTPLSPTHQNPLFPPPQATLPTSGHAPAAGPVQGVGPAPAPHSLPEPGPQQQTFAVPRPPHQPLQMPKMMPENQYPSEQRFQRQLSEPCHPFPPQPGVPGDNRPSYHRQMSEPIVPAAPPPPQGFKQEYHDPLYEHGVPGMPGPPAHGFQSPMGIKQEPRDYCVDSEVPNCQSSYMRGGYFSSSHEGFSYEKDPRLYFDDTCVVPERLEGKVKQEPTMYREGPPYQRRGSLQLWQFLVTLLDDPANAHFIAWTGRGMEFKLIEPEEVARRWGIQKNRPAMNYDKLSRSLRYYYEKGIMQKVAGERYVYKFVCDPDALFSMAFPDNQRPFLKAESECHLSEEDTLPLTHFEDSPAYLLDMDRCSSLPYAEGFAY", "conditions": "protein: recombinant; tags: N-terminal GST; dsDNA, one strand shown", "summary_of_the_method": "as §1"}, "HSF1": {"target": "HSF1 (Homo sapiens, UniProt Q00613 1-529)", "sequence (Q00613 whole entry)": "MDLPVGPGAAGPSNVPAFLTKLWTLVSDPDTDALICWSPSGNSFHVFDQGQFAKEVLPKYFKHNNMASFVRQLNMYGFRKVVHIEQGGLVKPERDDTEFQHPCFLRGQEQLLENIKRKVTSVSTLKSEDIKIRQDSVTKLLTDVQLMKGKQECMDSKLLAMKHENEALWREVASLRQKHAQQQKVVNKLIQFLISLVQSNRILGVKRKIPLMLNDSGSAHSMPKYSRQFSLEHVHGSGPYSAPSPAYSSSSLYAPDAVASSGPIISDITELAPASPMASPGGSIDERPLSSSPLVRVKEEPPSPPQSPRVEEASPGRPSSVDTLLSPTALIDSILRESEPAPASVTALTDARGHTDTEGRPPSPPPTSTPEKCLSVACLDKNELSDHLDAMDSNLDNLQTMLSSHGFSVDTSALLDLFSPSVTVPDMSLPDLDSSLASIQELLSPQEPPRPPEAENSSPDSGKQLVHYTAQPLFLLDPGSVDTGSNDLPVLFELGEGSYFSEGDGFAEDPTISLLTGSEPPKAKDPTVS", "conditions": "protein: recombinant; tags: N-terminal GST; chain copies: 3; dsDNA, one strand shown", "summary_of_the_method": "as §1"}, "SPIC": {"target": "T2, SPIC (Homo sapiens, UniProt Q8N5J4 1-248)", "T2 sequence": "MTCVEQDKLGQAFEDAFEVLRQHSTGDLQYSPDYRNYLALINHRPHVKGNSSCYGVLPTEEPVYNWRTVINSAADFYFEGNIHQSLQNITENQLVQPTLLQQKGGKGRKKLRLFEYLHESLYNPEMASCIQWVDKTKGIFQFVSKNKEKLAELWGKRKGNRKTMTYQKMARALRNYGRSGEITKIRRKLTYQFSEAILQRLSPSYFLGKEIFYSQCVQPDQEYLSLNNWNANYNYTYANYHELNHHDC", "conditions": "protein: recombinant; tags: N-terminal GST; dsDNA, one strand shown", "summary_of_the_method": "as §1"}, "ELF4": {"target": "ELF4 (Homo sapiens, UniProt Q99607 1-663)", "sequence (Q99607 whole entry)": "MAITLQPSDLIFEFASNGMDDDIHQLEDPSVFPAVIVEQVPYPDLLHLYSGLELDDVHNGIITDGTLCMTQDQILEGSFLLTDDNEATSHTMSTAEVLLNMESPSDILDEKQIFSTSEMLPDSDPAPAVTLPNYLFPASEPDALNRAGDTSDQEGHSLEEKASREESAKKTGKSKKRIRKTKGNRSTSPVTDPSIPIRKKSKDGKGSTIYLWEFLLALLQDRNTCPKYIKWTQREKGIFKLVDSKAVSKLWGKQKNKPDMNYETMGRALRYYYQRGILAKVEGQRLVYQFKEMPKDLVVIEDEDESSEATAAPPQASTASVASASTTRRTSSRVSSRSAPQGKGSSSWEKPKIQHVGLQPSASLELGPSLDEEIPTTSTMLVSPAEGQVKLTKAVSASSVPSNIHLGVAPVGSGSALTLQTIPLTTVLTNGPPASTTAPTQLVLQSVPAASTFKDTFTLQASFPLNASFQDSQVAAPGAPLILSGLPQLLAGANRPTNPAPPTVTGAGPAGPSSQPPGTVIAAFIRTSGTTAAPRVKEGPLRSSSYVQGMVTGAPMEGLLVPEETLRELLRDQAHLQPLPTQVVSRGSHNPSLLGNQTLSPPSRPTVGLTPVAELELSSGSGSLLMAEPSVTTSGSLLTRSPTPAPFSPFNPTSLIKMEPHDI", "conditions": "protein: recombinant; tags: N-terminal GST; dsDNA, one strand shown", "summary_of_the_method": "as §1"}, "ELK4": {"target": "T3, ELK4 (Homo sapiens, UniProt P28324-2 1-405)", "T3 sequence": "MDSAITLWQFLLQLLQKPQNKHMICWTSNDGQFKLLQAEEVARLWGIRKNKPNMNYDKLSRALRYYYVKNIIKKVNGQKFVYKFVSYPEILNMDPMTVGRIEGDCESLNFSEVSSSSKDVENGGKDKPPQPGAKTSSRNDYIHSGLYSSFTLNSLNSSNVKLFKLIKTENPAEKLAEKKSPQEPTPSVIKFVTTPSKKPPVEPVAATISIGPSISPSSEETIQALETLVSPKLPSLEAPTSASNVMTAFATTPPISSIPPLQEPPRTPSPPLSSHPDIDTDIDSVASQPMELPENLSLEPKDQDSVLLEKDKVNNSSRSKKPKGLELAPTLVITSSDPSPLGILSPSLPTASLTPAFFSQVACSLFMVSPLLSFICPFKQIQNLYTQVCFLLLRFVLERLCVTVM", "conditions": "protein: recombinant; tags: N-terminal GST; dsDNA, one strand shown", "summary_of_the_method": "as §1"}, "ETV2": {"target": "T4, ETV2 (Homo sapiens, UniProt O00321 1-342)", "T4 sequence": "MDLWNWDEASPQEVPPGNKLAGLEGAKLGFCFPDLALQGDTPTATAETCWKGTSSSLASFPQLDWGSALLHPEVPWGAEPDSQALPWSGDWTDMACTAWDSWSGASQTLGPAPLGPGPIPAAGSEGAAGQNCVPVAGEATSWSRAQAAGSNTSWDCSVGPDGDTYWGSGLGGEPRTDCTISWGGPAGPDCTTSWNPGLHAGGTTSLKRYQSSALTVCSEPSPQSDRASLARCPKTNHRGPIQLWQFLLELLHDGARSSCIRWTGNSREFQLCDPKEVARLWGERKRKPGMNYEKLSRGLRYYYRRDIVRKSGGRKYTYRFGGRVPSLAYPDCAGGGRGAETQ", "conditions": "protein: recombinant; tags: N-terminal GST; dsDNA, one strand shown", "summary_of_the_method": "as §1"}, "ELF3": {"target": "T5, ELF3 (Homo sapiens, UniProt P78545 1-371)", "T5 sequence": "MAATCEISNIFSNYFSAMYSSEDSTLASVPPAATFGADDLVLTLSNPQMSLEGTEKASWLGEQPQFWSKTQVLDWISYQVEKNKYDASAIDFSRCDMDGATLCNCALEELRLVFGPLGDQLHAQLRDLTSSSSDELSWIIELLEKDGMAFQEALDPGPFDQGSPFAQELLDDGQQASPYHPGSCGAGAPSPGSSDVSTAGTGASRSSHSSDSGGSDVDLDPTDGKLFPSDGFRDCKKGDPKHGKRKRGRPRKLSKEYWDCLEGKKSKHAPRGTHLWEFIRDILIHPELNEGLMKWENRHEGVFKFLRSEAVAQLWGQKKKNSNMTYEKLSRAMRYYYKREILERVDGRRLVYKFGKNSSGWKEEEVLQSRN", "conditions": "protein: recombinant; tags: N-terminal GST; dsDNA, one strand shown", "summary_of_the_method": "as §1"}, "CRX": {"target": "CRX (Homo sapiens, UniProt O43186 1-299)", "sequence (O43186 whole entry)": "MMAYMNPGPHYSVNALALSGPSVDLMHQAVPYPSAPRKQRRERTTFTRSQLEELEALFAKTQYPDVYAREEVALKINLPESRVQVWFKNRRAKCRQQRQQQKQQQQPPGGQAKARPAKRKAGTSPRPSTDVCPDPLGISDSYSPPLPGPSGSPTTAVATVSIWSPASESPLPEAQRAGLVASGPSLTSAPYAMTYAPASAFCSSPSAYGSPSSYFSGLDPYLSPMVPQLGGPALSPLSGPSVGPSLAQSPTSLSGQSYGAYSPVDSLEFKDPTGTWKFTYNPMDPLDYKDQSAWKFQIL", "conditions": "protein: recombinant; tags: N-terminal GST; dsDNA, one strand shown", "summary_of_the_method": "as §1"}, "ETV1": {"target": "ETV1 (Homo sapiens, UniProt P50549 1-477)", "sequence (P50549 whole entry)": "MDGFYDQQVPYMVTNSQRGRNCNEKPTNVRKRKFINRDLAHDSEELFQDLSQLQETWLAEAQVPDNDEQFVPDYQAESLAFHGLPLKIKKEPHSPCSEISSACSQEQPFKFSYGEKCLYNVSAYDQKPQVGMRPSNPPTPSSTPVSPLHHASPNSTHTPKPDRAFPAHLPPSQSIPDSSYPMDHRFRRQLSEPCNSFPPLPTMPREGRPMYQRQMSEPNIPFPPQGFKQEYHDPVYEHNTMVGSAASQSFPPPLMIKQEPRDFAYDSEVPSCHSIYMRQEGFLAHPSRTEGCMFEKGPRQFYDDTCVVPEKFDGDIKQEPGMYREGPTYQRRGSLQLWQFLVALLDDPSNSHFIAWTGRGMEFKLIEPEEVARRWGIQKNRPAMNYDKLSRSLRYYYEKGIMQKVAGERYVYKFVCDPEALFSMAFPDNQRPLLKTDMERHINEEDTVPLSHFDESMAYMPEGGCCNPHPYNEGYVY", "conditions": "protein: recombinant; tags: N-terminal GST; dsDNA, one strand shown", "summary_of_the_method": "as §1"}},
  "data": [
    {"sequence": "CTTGCA", "values": [
      {"measurement": "binding signal", "setting": "FEV", "value": "1.3 fold enrichment (6-mer frequency, TF over GST control)"},
      {"measurement": "binding signal", "setting": "ETV5", "value": "1.31 fold enrichment (6-mer frequency, TF over GST control)"},
      {"measurement": "binding signal", "setting": "HSF1", "value": "1.12 fold enrichment (6-mer frequency, TF over GST control)"},
      {"measurement": "binding signal", "setting": "SPIC", "value": "1.28 fold enrichment (6-mer frequency, TF over GST control)"},
      {"measurement": "binding signal", "setting": "ELF4", "value": "1.41 fold enrichment (6-mer frequency, TF over GST control)"},
      {"measurement": "binding signal", "setting": "ELK4", "value": "1.4 fold enrichment (6-mer frequency, TF over GST control)"},
      {"measurement": "binding signal", "setting": "ETV2", "value": "1.45 fold enrichment (6-mer frequency, TF over GST control)"},
      {"measurement": "binding signal", "setting": "ELF3", "value": "1.3 fold enrichment (6-mer frequency, TF over GST control)"},
      {"measurement": "binding signal", "setting": "CRX", "value": "1.15 fold enrichment (6-mer frequency, TF over GST control)"},
      {"measurement": "binding signal", "setting": "ETV1", "value": "1.41 fold enrichment (6-mer frequency, TF over GST control)"}
    ]}
  ]
}
